LGR2 antag: inhibitors of bursicon-induced LGR2 CRE-luciferase signal, primary screen, cell-based, HEK293, CRE-luciferase reporter, bursicon stimulation; bursicon-stimulated, 4 h; inhibition, % at 9.99 µM; 380,000 compounds, 0.35% hits; AID 720647, 2013; Drosophila bursicon receptor LGR2 (rickets);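 active = drop in luminescence signal, shown as inhibition above about 50% in the replicate tests, limit read from the data, passing the limit was not always enough; inconclusive = probably only some replicates passing the limit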;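 also: agonist challenge used bursicon conditioned medium at about half maximal strength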
Ecoli rRNA inh: reduced GFP signal of wild-type E. coli, primary screen, bacterial rRNA inhibitor project, GFP/RFP fluorescence, OD600, single point | E. coli WT GFP vs humanized-ribosome RFP mutants, 24 h; hits give low values; DMSO median 0, no signal -100 | 350,000 compounds, 1.6% hits | GFP signal change (wild-type ribosome), % (test concentration not listed) | AID 720706, 2013;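 active = significant combined selectivity score with lowered wild-type GFP, culture density cut under 30%, mutant RFP and density less affected; inactive = any of these conditions unmet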
SIRT5 inh: SIRT5 desuccinylase inhibitors, primary screen, biochemical, fluorescence imaging, single point, set 5 | NAD-dependent protein deacylase sirtuin-5, mitochondrial (Homo sapiens), Q9NXA8 | Purified SirT5, succinyl-peptide AMC, trypsin-coupled fluorescence | inhibition, % at 15 µM | 330,000 compounds, 1.1% hits | AID 652115, 2013; in the data active = inhibition above about 15%; inconclusive = no clear call, values can overlap the other calls
Target sequence (Q9NXA8 whole entry, looked up): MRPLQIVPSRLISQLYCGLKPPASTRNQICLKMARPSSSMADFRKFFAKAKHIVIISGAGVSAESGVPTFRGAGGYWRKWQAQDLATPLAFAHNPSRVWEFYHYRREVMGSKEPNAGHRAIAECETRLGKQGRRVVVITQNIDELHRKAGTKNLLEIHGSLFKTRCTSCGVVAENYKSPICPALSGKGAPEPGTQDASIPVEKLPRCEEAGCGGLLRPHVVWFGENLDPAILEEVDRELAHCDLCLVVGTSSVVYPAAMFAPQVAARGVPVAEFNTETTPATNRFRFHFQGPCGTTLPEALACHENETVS
EWS-Fli inh: EWS/Fli-driven NR0B1 reporter inhibitors, primary screen, A673 cells, NR0B1 luciferase, luminescence, MLPCN library | 350,000 compounds, 0.67% hits | inhibition, % at 12.6 µM | viability-normalised;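 active = mean inhibition of at least 50% after viability correction, with every replicate also passing that limit; inconclusive = mean reaches 50% but only one of two replicates passes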;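 also: firefly luciferase signal divided by Alamar Blue viability fluorescence both relative to DMSO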
PGC1a acetyl inh: inhibitors of PGC1a acetylation signal, primary screen, cell-based, U2OS, AlphaScreen, inhibitor mode; AlphaScreen anti-acetyl-lysine; with virally co-expressed GCN5 acetyltransferase; inhibition, % at 15.6 µM; 350,000 compounds, 0.17% hits; AID 651687, 2012;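 active = every replicate shows inhibition of at least 40%; inconclusive = mean inhibition at least 40% but some replicate below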
PAX8 inh HTS: inhibitors of PAX8-driven TPO luciferase reporter, primary screen, RMG-I cells, single concentration; SteadyGlo, 24 h; inhibition, % at 12.6 µM; 360,000 compounds, 1.2% hits;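 active = mean replicate inhibition at least 60% with every replicate also reaching 60%; inconclusive = only one of the two criteria is met; inactive = mean below 60% and not all replicates reaching 60%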;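 also: luciferase light reporting Pax8 driven TPO promoter activity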
Large screens that a line does not name were inactive. This is a sample that favours compounds with a hit; in the whole collection about 3.4% have one here.

Cc1ccc(S(=O)(=O)Nc2ccc3c(c2)C(=O)N([C@@H](C)CO)C[C@H](C)[C@H](CN(C)S(=O)(=O)c2cccs2)OCCCC[C@@H](C)O3)cc1	SIRT5 inh 18
CCN1/C(=C\C(=S)Nc2ccccc2)Sc2ccccc21	none (no result: LGR2 antag, Ecoli rRNA inh, PGC1a acetyl inh)
C[C@H](CO)N1C[C@H](C)[C@H](CN(C)CC2CCCCC2)OCCCC[C@H](C)Oc2ccc(NC(=O)Nc3ccc(C(F)(F)F)cc3)cc2C1=O	PAX8 inh HTS 68
CN(C)CCCN(C(=O)c1ccc(S(=O)(=O)N(C)Cc2ccccc2)cc1)c1nc2c(F)cccc2s1	Ecoli rRNA inh -33
COC(=O)c1[nH]c2cc(OC)c(OC)cc2c1/C=N/Nc1ccccc1	Ecoli rRNA inh -19 (no result: PGC1a acetyl inh)
O=C1ON=C(c2ccccc2)/C1=C/c1ccc(OS(=O)(=O)c2ccccc2)cc1	PAX8 inh HTS 108 (no result: PGC1a acetyl inh)
Cc1nc(Sc2ccc(Cl)cc2)c(C#N)c(C)c1[N+](=O)[O-]	Ecoli rRNA inh -20
N#C/C(=N\Nc1ccc(Br)cc1)C(=N)N1CCOCC1	Ecoli rRNA inh -26 (no result: PGC1a acetyl inh)
NS(=O)(=O)c1cc(C(=O)OCC(=O)Nc2ccc(Cl)cc2[N+](=O)[O-])ccc1Cl	none (no result: PGC1a acetyl inh)
CC[N+]1=C(C)C(C)(C)c2cc(C)ccc21	LGR2 antag 55.7, PAX8 inh HTS 96.0
COc1ccc(NC(=O)N(C)C[C@@H]2OCCCC[C@@H](C)Oc3ccc(NS(=O)(=O)c4ccc(OC)cc4)cc3C(=O)N([C@@H](C)CO)C[C@@H]2C)cc1	none (no result: EWS-Fli inh)
CC1(C(=O)NS(=O)(=O)c2ccc(Cl)cc2)CCN1C(=O)CCc1ccc(Cl)cc1Cl (stereo not given)	Ecoli rRNA inh -29.9
O=C(O)COc1ccc(/C=C2/SC(=S)N(Cc3ccccc3)C2=O)cc1	PGC1a acetyl inh 72
CCCOc1ccc(C(=O)C(CN2CCCC2)c2ccccc2)cc1 (stereo not given)	EWS-Fli inh 61.4 (no result: PGC1a acetyl inh)
Cc1ccc2oc(-c3cccc(N)c3)nc2c1	Ecoli rRNA inh -23
C[C@H]1CN([C@@H](C)CO)C(=O)c2c(c3ccccc3n2C)-c2ccccc2CO[C@H]1CN(C)Cc1cccc2c1OCCCO2	SIRT5 inh 21
Cc1cc(C(=O)CSc2nnc(N)s2)c(C)n1Cc1cccs1	LGR2 antag 75 (no result: Ecoli rRNA inh, SIRT5 inh, EWS-Fli inh, PGC1a acetyl inh)
CO[C@H]1CN(C)C(=O)c2ccc(NS(=O)(=O)c3ccc(Cl)cc3)cc2OC[C@@H](C)NC[C@H]1C	none (no result: PAX8 inh HTS)
Cc1noc(C)c1NC(=O)N(C)C[C@H]1OCCCC[C@@H](C)Oc2ccc(NS(=O)(=O)c3c(C)noc3C)cc2C(=O)N([C@H](C)CO)C[C@@H]1C	SIRT5 inh 28
COc1ccccc1CNc1ccc([N+](=O)[O-])cc1C	none
CC(C)(C)c1ccc(C(=O)NCCC(=O)NCc2ccc(F)cc2)cc1	SIRT5 inh 15 (no result: PGC1a acetyl inh)
Clc1nccc(N2CCN(c3ccccc3Cl)CC2)n1	Ecoli rRNA inh -25.4, SIRT5 inh 18.1
COc1ccc(CN2C[C@@H](C)[C@@H](OC)CN(C)C(=O)c3cc(NC(=O)C4CC4)ccc3OC[C@H]2C)cc1	none (no result: PAX8 inh HTS)
COc1ccccc1NC(=O)C1CCCN(c2ncnc3c2nc2n3CCCCC2)C1 (stereo not given)	Ecoli rRNA inh -33
COc1cccc(-c2ccc3c(c2)[C@H]2[C@H](CCN2C(=O)NC2CCCCC2)[C@H](CO)N3C)c1	PAX8 inh HTS 65.7
COc1cc2ccc(=O)oc2c(O[C@@H]2O[C@H](CO)[C@@H](O)[C@H](O)[C@H]2O)c1O	none
CCCN1[C@H](C(=O)NC2Cc3ccccc3C2)[C@@H](CO)[C@@H]2Cn3c(ccc(C4=CCCC4)c3=O)[C@@H]21	none (no result: PGC1a acetyl inh, PAX8 inh HTS)
CCS(=O)(=O)N1CC(=O)N2[C@H](CO)[C@H](c3ccc(C4=CCCCC4)cc3)[C@@H]2C1	SIRT5 inh 22 (no result: PAX8 inh HTS)
CC(C)CC#Cc1cnc2c(c1)C(=O)N([C@H](C)CO)C[C@@H](C)[C@@H](CN(C)C(=O)Cc1cccnc1)O2	none (no result: PAX8 inh HTS)
CCN(CC)S(=O)(=O)c1ccc(N2CCCC2)c(NC(=O)Cc2cc(OC)c(OC)c(OC)c2)c1	none (no result: PGC1a acetyl inh)
Cc1cc(C)c2c(N=CN(C)C)c(C(=O)N3CCN(c4ncccn4)CC3)sc2n1	none (no result: LGR2 antag, Ecoli rRNA inh, SIRT5 inh, EWS-Fli inh)
O=C(O)/C=C\C(=O)Nc1ccc(Oc2ccccc2)cc1	none (no result: LGR2 antag, Ecoli rRNA inh, SIRT5 inh, EWS-Fli inh)
CCS(=O)(=O)Nc1ccc2c(c1)C(=O)N(C)[C@H]1CC[C@H](CC(=O)OC)O[C@@H]1CO2	none (no result: EWS-Fli inh, PAX8 inh HTS)
C[C@H](O)C#Cc1ccc([C@H]2[C@@H](CO)N3CCCCN(CC4CCOCC4)C[C@@H]23)cc1	none
CCOc1cccc(C(=O)NC2CCCCC2)c1	SIRT5 inh 22 (no result: PAX8 inh HTS)
C[C@H]1CCCCO[C@@H](CN(C)C(=O)NC2CCCCC2)[C@@H](C)CN([C@@H](C)CO)C(=O)c2cc(NC(=O)Nc3ccc(F)cc3)ccc2O1	none
Cc1ccc(S(=O)(=O)N(C)C[C@@H]2OCCCC[C@H](C)Oc3ccc(NS(=O)(=O)c4cccs4)cc3C(=O)N([C@H](C)CO)C[C@@H]2C)cc1	PAX8 inh HTS 67
Cc1cc2c(Nc3ccccc3)ncnc2s1	SIRT5 inh 16
C[C@@H](O)C#Cc1ccc([C@H]2[C@H](CO)N3CCCCN(CC4CC4)C[C@@H]23)cc1	SIRT5 inh 21
Cc1ccc(S(=O)(=O)Nc2ccc3c(c2)C(=O)N([C@@H](C)CO)C[C@H](C)[C@@H](CN(C)Cc2ccc(C(=O)Nc4ccccc4N)cc2)O3)cc1	none
Cc1cc(C)nc(N/N=C/c2cc(Br)ccc2O)n1	Ecoli rRNA inh -37
CCCc1nc2ccccc2n1Cc1ccccc1OC	Ecoli rRNA inh -45
CCCCC#Cc1ccc(C(=O)NNC(=O)Nc2cc(Cl)cc(Cl)c2)o1	Ecoli rRNA inh -40.5 (no result: PGC1a acetyl inh)
COc1ccccc1C1CC(c2ccc(Br)cc2)=NN1C(=O)c1cccnc1 (stereo not given)	none (no result: Ecoli rRNA inh, SIRT5 inh, EWS-Fli inh, PGC1a acetyl inh)
C[C@H](CO)N1C[C@H](C)[C@H](CN(C)Cc2ccc(Cl)c(Cl)c2)Oc2ccc(NC(=O)NC3CCCCC3)cc2C1=O	none (no result: PAX8 inh HTS)
CC1CN(CC(O)COC(c2ccccc2)c2ccccc2)CC(C)O1 (stereo not given)	PAX8 inh HTS 120.4 (no result: LGR2 antag, SIRT5 inh)
CC[n+]1c(/C=C/c2ccc(N(C)C)cc2)ccc2ccccc21	PAX8 inh HTS 90 (no result: PGC1a acetyl inh)
CC1=C(C(=O)OCc2ccccc2)C(c2ccc(Br)cc2)NC(=O)N1CCCC(=O)O (stereo not given)	none (no result: PGC1a acetyl inh)
O=C(CN1C(=O)C2C3CC(C(Br)C3Br)C2C1=O)OCC(=O)c1cccc([N+](=O)[O-])c1 (stereo not given)	PGC1a acetyl inh 76
C[C@@H]1CN([C@H](C)CO)C(=O)c2cc(Br)cnc2O[C@@H]1CN(C)CC1CC1	none
CC(C)N(Cc1ccccc1)C(=O)CSc1nccn1C	none (no result: PGC1a acetyl inh)
Clc1ccc(CN2CCc3c([nH]c4ccccc34)C2)cc1Cl	EWS-Fli inh 56.9 (no result: PGC1a acetyl inh)
Cc1cc(C(=O)COC(=O)C2=NNC(=O)CC2)c(C)n1-c1ccccc1	none (no result: PAX8 inh HTS)
